From PubChem BioAssay AID1159580 (chemical genetic matrix, 2015)
Several values for one entry are separate records, joined by “and”; a condition that tells them apart may be missing. Identical values can stand only once. In all, about 5,500 compounds went through this assay and about 2,000 (36%) were called active. Inconclusive results (about 18%) are left out. No stated cut-off is given here; in the data, active means normalized growth mostly below about 0.91 (no sharp cut-off); inconclusive means no clear call, values can overlap the other calls; inactive means mostly above about 0.92. The list shows a part of the results.

Assay: chemical genetic growth profiling, strain panel (AID 1159580);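 further: tested at 20 µM; growth read once vehicle control cultures reached saturation at 30 °C; 1 = growth at the plate median or of vehicle wells; lower values mean less growth of the strain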
Settings: S. cerevisiae deletion strains, growth OD

Measured: normalized growth

Oc1ccc2c(c1)OCC1(O)Cc3cc(O)c(O)cc3C21 (stereo unspecified)
inactive: locus YAL021C, strain ccr4, hits give low values 1.03 | locus YAL026C, strain drs2, hits give low values 1.03 | locus YAL030W, strain snc1, hits give low values 1.02 | locus YBL061C, strain skt5, hits give low values 1.03 | locus YBR009C, strain hhf1, hits give low values 1.01 | locus YBR021W, strain FUR4, hits give low values 1.04 | locus YBR023C, strain chs3, hits give low values 1.03 | locus YBR171W, strain sec66, hits give low values 1.04 | locus YBR229C, strain ROT2, hits give low values 1.01 | locus YBR231C, strain swc5, hits give low values 1.01 | locus YBR279W, strain paf1, hits give low values 1.02 | locus YCL011C, strain gbp2, hits give low values 1.03 | locus YCL016C, strain dcc1, hits give low values 1.03 | locus YCL029C, strain bik1, hits give low values 1.01 | locus YCL061C, strain MRC1, hits give low values 1.02 | locus YCL069W, strain vba3, hits give low values 1.03 | locus YCR088W, strain abp1, hits give low values 1.02 | locus YDL005C, strain med2, hits give low values 1.03 | locus YDL035C, strain GPR1, hits give low values 1.03 | locus YDL040C, strain nat1, hits give low values 1.02 | locus YDL074C, strain BRE1, hits give low values 0.936 | locus YDL101C, strain DUN1, hits give low values 0.958 | locus YDL185W, strain tfp1, hits give low values 0.964 | locus YDL192W, strain arf1, hits give low values 1.01 | locus YDR001C, strain nth1, hits give low values 1.03 | locus YDR069C, strain doa4, hits give low values 1.01 | locus YDR101C, strain arx1, hits give low values 1.07 | locus YDR137W, strain rgp1, hits give low values 1.15 | locus YDR150W, strain NUM1, hits give low values 1 | locus YDR159W, strain sac3, hits give low values 1.05 | locus YDR162C, strain NBP2, hits give low values 0.976 | locus YDR195W, strain ref2 1.02 | locus YDR297W, strain sur2, hits give low values 1.02 | locus YDR318W, strain mcm21, hits give low values 0.98 | locus YDR334W, strain swr1, hits give low values 1.03 | locus YDR335W, strain msn5, hits give low values 1.01 | locus YDR388W, hits give low values 0.978 | locus YDR392W, strain spt3, hits give low values 1.03 | locus YDR502C, strain sam2, hits give low values 0.996 | locus YEL003W, strain gim4, hits give low values 1.02 | locus YEL037C, strain rad23, hits give low values 1.02 | locus YEL061C, strain CIN8 (second series), hits give low values 1.04 | locus YER015W, strain faa2, hits give low values 1.01 | locus YER016W, strain bim1, hits give low values 1.03 | locus YER110C, hits give low values 0.996 | locus YER111C, strain swi4, hits give low values 1.03 | locus YER155C, strain BEM2 (second series), hits give low values 1.03 | locus YER155C, strain BEM2, hits give low values 1.04 | locus YER167W, strain BCK2, hits give low values 1.04 | locus YFR010W, strain ubp6, hits give low values 1.02 | locus YGL078C, strain dbp3, hits give low values 0.986 | locus YGL086W, strain mad1, hits give low values 0.996 | locus YGL167C, strain pmr1, hits give low values 1.02 | locus YGL173C, strain kem1, hits give low values 1.03 | locus YGL227W, strain vid30, hits give low values 1.04 | locus YGL240W, strain doc1, hits give low values 1.02 | locus YGL248W, strain PDE1, hits give low values 0.989 | locus YGL253W, strain hxk2, hits give low values 1.02 | locus YGR078C, strain PAC10, hits give low values 0.977 | locus YGR135W, strain pre9, hits give low values 0.945 | locus YGR229C, strain SMI1, hits give low values 0.968 | locus YGR252W, strain gcn5, hits give low values 1.06 | locus YHR013C, strain ard1, hits give low values 1.07 | locus YHR027C, strain rpn1, hits give low values 1.02 | locus YHR030C, strain SLT2, hits give low values 0.995 | locus YHR079C, strain IRE1 (second series), hits give low values 0.993 | locus YHR079C, strain IRE1, hits give low values 0.992 | locus YHR094C, strain hxt1, hits give low values 1 | locus YHR129C, strain ARP1, hits give low values 0.98 | locus YHR142W, strain chs7, hits give low values 1.05 | locus YHR200W, strain rpn10, hits give low values 1.01 | locus YIL066C, strain RNR3, hits give low values 1.03 | locus YIL073C, strain SPO22, hits give low values 0.964 | locus YIL125W, strain kgd1, hits give low values 1.01 | locus YIR030C, strain dcg1, hits give low values 1 | locus YJL092W, strain hpr5, hits give low values 1.03 | locus YJL095W, strain BCK1 (second series), hits give low values 1.02 | locus YJL095W, strain BCK1, hits give low values 0.88 and 0.999 | locus YJL115W, strain asf1, hits give low values 1.04 | locus YJL129C, strain trk1, hits give low values 1.09 | locus YJL134W, strain LCB3, hits give low values 1.01 | locus YJL154C, strain vps35, hits give low values 1.03 | locus YJL164C, strain tpk1, hits give low values 1.03 | locus YJL166W, strain qcr8, hits give low values 1.02 | locus YJL168C, strain set2, hits give low values 0.983 | locus YJL187C, strain SWE1 (second series), hits give low values 0.922
